Screening results (PubChem BioAssay)
SKKanGAS inh: blocks kanamycin growth of S. pyogenes SKKanGAS strain; actives 1.3% (n = 300,000); inhibition, % at 7.5 µM; BacTiter-Glo, 6 h;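 active = mean replicate score, as percent of positive control median, at least 50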;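 also: strain carries kanamycin resistance gene driven by streptokinase promoter and grows in 40 µg/ml kanamycin; loss of luminescence reflects streptokinase promoter inhibition or plain growth inhibition; 0% = median of DMSO wells and 100% = positive control at its reference dose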
Calb FLC: affects C. albicans growth with fluconazole | growth inhibition, % (test concentration not listed) | C. albicans CaCi-2 (fluconazole-resistant clinical isolate) + fluconazole, Alamar Blue growth, 48 h | actives 0.57% (n = 300,000);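 active = growth inhibition above about 58% in most replicates, limit read from the data, passing the limit was not always enough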;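 also: all wells also contain fluconazole at 8 µg/ml as a sub-toxic cotreatment; 0% = median of DMSO wells and 100% = median of geldanamycin control wells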
Mdm2 MdmX PPI: human Mdm2/MdmX binding inhibition | O15151+Q00987 | actives 3% (n = 330,000) | inhibition, % at 8 µM | SaOS-2 split-luciferase Mdm2/MdmX complementation, luminescence;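 active = inhibition of at least 50% at 8 µM in the primary screen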
Target sequence (O15151 whole entry, looked up): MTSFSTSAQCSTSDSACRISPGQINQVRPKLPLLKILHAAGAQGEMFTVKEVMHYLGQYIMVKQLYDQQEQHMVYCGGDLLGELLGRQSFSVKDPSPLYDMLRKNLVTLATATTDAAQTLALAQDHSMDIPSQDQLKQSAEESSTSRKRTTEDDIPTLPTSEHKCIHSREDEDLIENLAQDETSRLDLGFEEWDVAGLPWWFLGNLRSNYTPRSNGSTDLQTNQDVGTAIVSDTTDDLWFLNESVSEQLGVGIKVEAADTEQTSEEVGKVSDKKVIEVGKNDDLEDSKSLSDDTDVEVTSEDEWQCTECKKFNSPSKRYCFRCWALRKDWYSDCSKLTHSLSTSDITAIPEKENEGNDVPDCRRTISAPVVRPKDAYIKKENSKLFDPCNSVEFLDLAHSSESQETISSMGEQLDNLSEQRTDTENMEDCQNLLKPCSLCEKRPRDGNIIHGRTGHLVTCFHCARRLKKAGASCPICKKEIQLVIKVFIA
Target sequence (Q00987 whole entry, looked up): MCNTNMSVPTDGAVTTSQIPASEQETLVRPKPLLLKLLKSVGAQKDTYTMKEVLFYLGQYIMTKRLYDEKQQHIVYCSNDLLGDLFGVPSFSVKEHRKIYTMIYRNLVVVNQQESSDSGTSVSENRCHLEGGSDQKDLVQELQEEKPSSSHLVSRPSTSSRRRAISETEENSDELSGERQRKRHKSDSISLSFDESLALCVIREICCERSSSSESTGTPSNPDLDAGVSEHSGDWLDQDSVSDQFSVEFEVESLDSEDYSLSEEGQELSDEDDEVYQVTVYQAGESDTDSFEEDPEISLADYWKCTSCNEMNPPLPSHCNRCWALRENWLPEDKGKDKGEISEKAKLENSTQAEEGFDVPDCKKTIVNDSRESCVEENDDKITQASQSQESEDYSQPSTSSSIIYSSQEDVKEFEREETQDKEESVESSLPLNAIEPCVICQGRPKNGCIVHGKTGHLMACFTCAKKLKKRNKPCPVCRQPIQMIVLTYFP
CSC inhib: blocks cancer stem cells. actives 1.1% (n = 300,000). AID 2717. inhibition, % at 7.5 µM. cancer stem cell-like cells viability, luminescence; in the data active = inhibition above about 75%; tested in HMLE shEcad cells
MPTP block: blocks calcium-induced mitochondrial swelling; isolated mouse mitochondria, Ca2+ swelling absorbance, 30 min; inhibition, % at 10 µM; actives 1.4% (n = 360,000);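 active = inhibition of 50% or more, scaled per plate between neutral and stimulator controls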;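 also: 0% = DMSO wells given calcium and 100% = 1 mM EGTA wells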
Beta apoptosis: beta cell apoptosis inhibition; INS-1E cytokine-induced death, ATP luminescence, 48 h; percent of positive-control rescue, neutral wells zero; protection from apoptosis, % (test concentration not listed); actives 0.8% (n = 300,000); AID 435005;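 active = Every replicate reaches about 75%, or at least half do and their mean reaches it too, limit read from the data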;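 also: 0% = cytokine-treated negative control wells and 100% = positive control rescue; higher means more ATP so stronger rescue from cytokine killing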
The depositor's hits bear a star; ? = inconclusive; / = no result given. Sampled rows, rich in hits. Any-hit rate of the full collection: about 5.4%.

SMILES	SKKanGAS inh	Calb FLC	Mdm2 MdmX PPI	CSC inhib	MPTP block	Beta apoptosis
C=CC[C@@H](CC(=O)N[C@@H](CO)Cc1ccccc1)C(=O)NC[C@H](OC(=O)[C@@H](CC=C)Cc1ccc(F)cc1)c1ccccc1	/	/	49	/	0	4
O=C(CSc1nnc2ccccn12)N1CCOCC1	-3	-13	3	-15	0	-6
Cc1ccc(C[n+]2cccc(-c3ccccc3)c2)c(C)c1	-9	13	4	22	2	97*
O=C(CS(=O)(=O)Nc1ccc(F)cc1Cl)Nc1ccc(F)cc1Cl	-1	79*	-11	/	1	/
COC(=O)c1ccc(COc2ccc(/C=C(\C#N)c3nc4ccccc4[nH]3)cc2OC)o1	29	79*	32	3	-2	-3
C[C@@]12C(=O)Nc3cc(Cl)ccc3C(=O)N1[C@H]1c3ccccc3OC[C@@H]1[C@@H]2c1ccccc1	/	/	22	-21	0	8
CC(=O)c1ccc(NC(=O)CSc2nc(N3CCOCC3)nc(N3CCOCC3)n2)cc1	-7	2	-23	30	0	5
CCCCN1CC[C@H]2C=CC[C@@H](C(=O)Nc3ccc(Cl)c(C(F)(F)F)c3)[C@H]2C1=O	-4	109*	5	-7	0	4
Oc1ccccc1C1CCCCC1c1ccccc1 (configuration not stated)	?	-9	/	76*	1	13
CCN=C1S/C(=C\c2ccc(-c3cccc(C(=O)O)c3)o2)C(=O)N1CC	56*	3	2	2	11	-3
CC(Sc1ccc(Cl)cc1)C(=O)NCC(c1ccco1)N1CCCCC1 (configuration not stated)	20	0	-11	-13	0	-1
CC(=O)Nc1c(C)nn(-c2ccc([N+](=O)[O-])cc2)c1C	-2	-15	13	1	0	-5
CCn1c(SCC(=O)Nc2nnc(C)s2)nnc1C(C)NC(=O)c1ccccc1 (configuration not stated)	0	-2	4	10	1	-6
O=C(Nc1ccccc1C(=O)O)c1cccc(NC(=O)c2ccc(Br)o2)c1	83*	23	0	11	0	-1
COc1ccc(C(=O)NCCNc2ccccc2[N+](=O)[O-])cc1	-17	13	-113	-11	1	-4
COc1ccc(-c2nc3c(Cl)cc(C(F)(F)F)cn3c2Cc2ccccc2C(F)(F)F)cc1OC	/	/	/	/	3	/
Cc1ccc(N2CN(CCc3ccccc3)CNC2=S)cc1	-15	20	6	-7	0	0
Cc1c(C(=O)Nc2nccs2)sc2nc(-c3cccs3)cc(C(F)(F)F)c12	95*	-15	42	25	14	35
COc1ccc(Cn2nnnc2C(CC(C)C)N2CCN(c3ccccc3)CC2)cc1 (configuration not stated)	4	-27	24	9	6	2
CC(C)(C)c1ccc(C(=O)Nc2ccc(F)cc2)s1	53*	-2	-181	28	22	-3
CN(C)S(=O)(=O)c1cccc(-c2nn(-c3ccccc3)cc2/C=C(\C#N)c2nc3ccccc3[nH]2)c1	35	-7	14	-10	8	2
O=C(N/N=C(\c1ccccc1)c1cccnc1)c1ccc(O)cc1	-4	-1	13	-8	-1	-1
CC(=O)c1ccc(OCC(O)COc2ccc(C(C)=O)cc2)cc1	-8	?	14	-1	0	3
Cc1nc(NC2=NCN(Cc3cccnc3)CN2)nc2ccccc12	/	/	/	/	4	/
COc1ccc(CCNc2cc(C)nc3c(-c4ccc(Cl)cc4)cnn23)cc1OC	27	29	39	92*	2	-1
SMILES	SKKanGAS inh	Calb FLC	Mdm2 MdmX PPI	CSC inhib	MPTP block	Beta apoptosis
CCOC(=O)c1c(CSc2ccccc2)n(C)c2cc(Br)c(OCC(O)CNC(CO)(CO)CO)cc12 (configuration not stated)	3	-8	/	100*	-1	-1
Cc1nc(N)sc1-c1csc(N(C)c2ccc(O)cc2)n1	64*	26	-33	7	-3	4
O=C(N/N=C/c1cc([N+](=O)[O-])ccc1O)C1C2CCCCC21 (configuration not stated)	-6	101*	4	9	/	6
Cn1nc([N+](=O)[O-])nc1Sc1cccc2cccnc12	-4	-1	5	-7	2	94*
CCOCCCNC(=S)NNC(=O)CCn1nc(C)c(Br)c1C	5	8	5	8	-1	-2
Cc1cc(N2CCOCC2)n2ncc(-c3ccccc3)c2n1	-2	-14	39	-5	-1	100*
COC(=O)c1ccc(CSc2nnc(-c3ccncc3)o2)o1	8	5	7	-5	-1	-6
CCOC(=O)c1sc(Nc2nc3ccc(OC)cc3s2)cc1C	50*	-26	-28	-3	15	-6
CC(=O)c1c(C)oc2c1C(=O)c1ccccc1C2=O	10	7	/	83*	6	96*
Cc1ccc(-n2sc3ccccc3c2=O)cc1S(=O)(=O)N1CCCCC1	90*	-7	12	0	41	0
Cc1cccc(NC(=O)[C@H](Cc2ccccc2)NC(=O)OCc2ccccc2)c1	2	-17	5	-13	0	-8
O=C(CSc1ccccc1)Nc1nccs1	-10	-22	-27	/	1	-3
Cc1nnc(SCC2=C(C(=O)O)N3C(=O)C(NC(=O)Cn4nc(C(F)F)c(Cl)c4C)C3SC2)s1 (configuration not stated)	96*	-10	9	-9	-2	-17
O=C(O)c1ccc(Cn2c(SCc3cc(=O)n4cc(Br)ccc4n3)nc3ccsc3c2=O)cc1	31	112*	-11	8	/	1
Cc1cc(C)cc(NC(=O)COC(=O)COc2cccc3c2OC(C)(C)C3)c1	-4	0	3	-20	0	-5
O=C(Nc1nc2ccccc2n1CCN1CCOCC1)c1ccc(COc2ccccc2Br)o1	50*	18	47	28	3	16
CC1(C)CCC[C@]2(C)[C@H]3Cc4cc(O)ccc4O[C@]3(C)CC[C@@H]12	/	/	23	130*	4	10
CCn1c2ccccc2c2cc(NC(=O)c3ccc(=O)oc3)ccc21	12	3	34	4	10	-8
Cc1cccc(Cc2cnc(N3C(=N)SC(c4ccccc4)C3=O)s2)c1 (configuration not stated)	106*	-2	22	-11	-6	12
